Shown are actives, neighbours in structure and some others; about 8.7% of the full set was active somewhere.
JMJD2A Tudor – qHTS Assay for Inhibitors of JMJD2A-Tudor Domain; AlphaScreen JMJD2A-Tudor / H3K4me3 peptide binding; Lysine-specific demethylase 4A (Homo sapiens), O75164; Potency, µM (doses to about 114 µM), for inactives: top-dose activity change, negative = inhibition, usual class: inhibitors; hit rate 4.4% among 390,000; note: % is set by controls: 0 for no effect and ±100 for the full control effect; nearly all actives have a fitted effect of over 50% in size
G9a block – qHTS Assay for Inhibitors of Histone Lysine Methyltransferase G9a. Histone-lysine N-methyltransferase EHMT2 (Homo sapiens), Q96KQ7. G9a H3K9 monomethylation, AlphaScreen, 2 h. Potency, µM (doses to about 102 µM), for inactives: top-dose activity, negative = inhibition, actives largely listed as inhibitors. hit rate 8.8% among 350,000; note: % is set by controls: 0 for no effect and ±100 for the full control effect; nearly all actives have a fitted effect of over 75% in size
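AlphaScreen read-out: biotin-H3K9 peptide (500 nM) methylation by 20 nM enzyme with 20 uM SAM, 2 h at room temperature after 15 min compound preincubation; anti-monomethyl H3K9 antibody plus donor/acceptor beads, 10 min dark.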
HP1b chromo inh – HTS for Inhibitors of HP1-beta Chromodomain Interactions with Methylated Histone Tails. AID 540317, 2011. Chromobox protein homolog 1 (Homo sapiens), P83916. AlphaScreen HP1-beta / biotin-H3K9me3 peptide binding. Potency, µM (titrated, usually from 114 µM), for inactives: top-dose activity change, negative = inhibition, usual class: inhibitors. hit rate 0.56% among 390,000; note: nearly all actives have a fitted effect of over 70% in size
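AlphaScreen: HP1-beta (50 nM) preformed 30 min with biotin-H3(1-18)K9me3 peptide (50 nM) in PBS pH 7.4, 0.01% Tween-20. Compound added for 30 min at RT, then streptavidin donor/nickel chelate acceptor beads (10 ug/mL) for 30 min.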
BAZ2B inh – qHTS Assay for Inhibitors of BAZ2B | Bromodomain adjacent to zinc finger domain protein 2B (Homo sapiens), Q9UIF8 | Potency, µM (doses to about 114 µM), for inactives: at the top dose activity change, negative = inhibition, usual class: inhibitors | AlphaScreen BAZ2B-H3K14Ac peptide displacement | hit rate 4.4% among 360,000; note: % is set by controls: 0 for no effect and ±100 for the full control effect; nearly all actives have a fitted effect of over 60% in size
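Multi-concentration screen (max 110 uM) measuring displacement of acetylated histone H3 peptide from BAZ2B by AlphaScreen, using 50 nM protein, 50 nM peptide and 10 ug/mL streptavidin donor plus Ni-chelate acceptor beads.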
Sfp inh – qHTS Assay for Inhibitors of Bacillus subtilis Sfp phosphopantetheinyl transferase (PPTase) | Biochemical Sfp PPTase activity, qHTS | Potency, µM, for the others: largest response in the series, negative = inhibition, actives largely listed as inhibitors | hit rate 3.5% among 310,000;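 note: the enzyme is Sfp with the accession as filed and its product quenches rhodamine fluorescence; 0% = enzyme reaction without inhibitor and -100% = no enzyme wells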
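Fluorescence-quenching assay with 15 nM Sfp, 5 uM rhodamine-CoA and 12.5 uM BHQ-2-labelled ybbR peptide in pH 7.6 Hepes/MgCl2 buffer. Enzyme was pre-incubated with compound for 15 min at room temperature. Rate was taken from the 30-min fluorescence change (525/598 nm).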
ALOX12 inh – Primary qHTS assay for inhibitors of human arachidonate 12S-lipoxygenase (ALOX12): Round 2. Potency, µM (top dose mostly 108 µM), for the others: at the top dose activity change, negative = inhibition, hits mostly inhibitors. Polyunsaturated fatty acid lipoxygenase ALOX12 (Homo sapiens), P18054. hit rate 1.1% among 580,000. purified 12hLO, xylenol orange hydroperoxide absorbance; note: % is set by controls: 0 for no effect and ±100 for the full control effect
Target sequence (P18054 whole entry, looked up): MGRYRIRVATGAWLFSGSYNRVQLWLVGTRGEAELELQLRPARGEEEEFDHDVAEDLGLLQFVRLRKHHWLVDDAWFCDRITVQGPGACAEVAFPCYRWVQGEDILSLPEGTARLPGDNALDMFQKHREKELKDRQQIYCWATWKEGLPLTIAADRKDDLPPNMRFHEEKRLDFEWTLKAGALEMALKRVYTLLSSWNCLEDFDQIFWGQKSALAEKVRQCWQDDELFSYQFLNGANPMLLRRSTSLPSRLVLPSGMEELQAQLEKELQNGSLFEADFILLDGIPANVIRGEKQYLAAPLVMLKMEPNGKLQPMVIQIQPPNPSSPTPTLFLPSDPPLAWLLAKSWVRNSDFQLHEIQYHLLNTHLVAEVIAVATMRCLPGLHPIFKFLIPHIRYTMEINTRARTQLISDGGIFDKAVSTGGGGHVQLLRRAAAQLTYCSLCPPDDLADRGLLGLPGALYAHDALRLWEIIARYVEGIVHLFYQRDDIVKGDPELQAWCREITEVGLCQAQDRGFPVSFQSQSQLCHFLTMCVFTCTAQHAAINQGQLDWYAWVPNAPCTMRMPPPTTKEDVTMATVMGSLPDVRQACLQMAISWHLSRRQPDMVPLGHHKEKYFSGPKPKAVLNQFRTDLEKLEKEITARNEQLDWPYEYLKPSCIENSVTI
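Purified human 12hLO at 150 nM in 25 mM Hepes, 0.01% Triton X-100, pH 7.0, preincubated 15 min at room temperature with compound. Reaction started with 40 uM arachidonic acid, 30 min at room temperature. Hydroperoxide measured by Fe-xylenol orange, 573/405 nm absorbance ratio.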
* marks the source's active call; other numbers are inactive results; u = inconclusive; x = no result given; ! = repeats disagree; [ ] = dose if it differs, or a comment. Calls come from the whole dose curve; as a rule, active = well fitted curve in the direction sought with a large enough effect; inconclusive = small, poorly fitted or top-dose-only effect, or another doubt; inactive = no such curve, though single readings can be large; an effect the other way counts as inactive or inconclusive. Potency is the fitted concentration of half-maximal effect.

SMILES	JMJD2A Tudor	G9a block	HP1b chromo inh	BAZ2B inh	Sfp inh	ALOX12 inh
Cc1cccc(OCCCCn2c(C3CC(=O)N(c4ccc(C)cc4C)C3)nc3ccccc32)c1 (stereo unspecified)	u	u	-0.6%	u	x	17.8µM*
Cc1cc(=O)[nH]c(NN=Cc2c(Cl)cccc2Cl)n1	-29.9%	x	28.8%	x	x	-5.9%
COCCn1c(C(=O)NCc2ccccn2)nc2ccccc2c1=O	x	x	x	x	x	49.5%
CCOC(=O)CCP(=O)(O)C(O)c1ccccc1 (stereo unspecified)	50.1µM*	18.0%[59 µM]	8.3%	1.0%	-0.1%	-3.1%
COc1cc(/C=C(\NC(=O)c2ccccc2)C(=O)NC(C(=O)O)c2ccccc2)cc(OC)c1OC (stereo unspecified)	-14.3%	39.8µM*	21.0%	-19.9%[57.1 µM]	8.0%	-4.8%
Cc1ccc(C(=O)O)cc1NC(=O)C1=CSCCO1	14.4%	50.1µM*	53.3%	-7.2%	7.5%	-16.5%
Cc1ccc(C)c(C(=O)COC(=O)c2ccc(C(=O)c3ccccc3)cc2)c1	x	x	x	x	x	0.7%
c1ccc(CNCCN2CCCC2)nc1	x	x	x	x	x	-3.2%
CCCCNC(=O)NNC(=O)COc1cc(C)cc(C)c1	-0.3%	-2.5%[59 µM]	34.6%	4.2%	-6.6%	-5.0%
Cc1ccc(CNS(=O)(=O)c2cc(F)ccc2CN2C(=O)c3cccnc3C2=O)o1	-18.8%	u	50.1%	50.1µM*	4.7%	u
COc1cc(C)ccc1OCc1cc(C(=O)N(C)Cc2ncccc2C)no1	x	x	x	x	x	69.1%
COc1cccc2cc(-c3nc(-c4nonc4N)no3)c(=O)oc12	x	x	x	x	x	-5.7%
Cc1occc1C(=O)N1CCC2(CC1)CC(c1ccccc1)CN(C)C2 (stereo unspecified)	x	x	x	x	x	39.4%
CCc1nnc(NC(=O)CCS(=O)(=O)Cc2ccccc2)s1	-17.8%	50.1µM*	-8.8%	-17.1%	13.3%	34.3%
CN(C)CCn1c2c(c(SCC(=O)Nc3cccc4ccccc34)nc1=O)CCCC2	-14.9%	44.7µM*	15.4%	-4.6%	x	1.3%
COc1cccc(-c2sc3cc(OC)c(OC)cc3c2-c2ccc(OCCN3CCCCC3)cc2)c1	31.6µM*	x	u	x	x	x
C[C@@H]1CN([C@H](C)CO)C(=O)c2cc(NC(=O)c3ccncc3)ccc2O[C@@H]1CN(C)C(=O)Nc1ccccc1	50.1µM*	x	4.5%	x	x	u
NC1(C(=O)O)CC(C(=O)O)C1 (stereo unspecified)	x	3.7%[59 µM]	x	x	50.1µM*	u
Cc1cc(NC(=O)NCC(c2cccs2)N2CCOCC2)no1 (stereo unspecified)	x	x	x	x	x	29.4%
CCCS(=O)(=O)N1CCCN(c2ccc(=O)n(-c3ccc(C)c(C)c3)n2)CC1	x	x	x	x	x	-10.8%
CCCCCCCOC(C)=O	x	x	x	x	x	5.4%[176 µM]
O=C(NCc1ccncc1)c1cc(-c2ccccc2Cl)nc2ccccc12	x	x	x	x	x	-18.1%
Cc1nn(-c2ccccc2)c2nc(-c3ccncc3)cc(C(=O)NCc3ccco3)c12	u	50.1µM*	-12.3%	-0.6%	-24.9%	0.0%
O=C(NCCCc1ccccc1)c1cc(=O)[nH]c2ccccc12	x	x	x	x	x	-2.9%
N#Cc1ccc(CN2CCC(N3Cc4ccccc4C3=O)CC2)cc1	x	x	x	x	x	0.4%[6.33 µM]
Cc1ccc2sc(N(CCCN(C)C)C(=O)c3ccc(S(=O)(=O)N(C)Cc4ccccc4)cc3)nc2c1C	u	10µM*	u	2.9%	x	28.2µM*
CCOc1cccc2sc(N(CCN(C)C)C(=O)c3cc4ccccc4cc3OC)nc12	44.7µM*	39.8µM*	-20.4%	u	u	u
COc1ccc(C(=O)N(Cc2ccco2)Cc2ccco2)cc1	-22.0%	8.2%[59 µM]	10.2%	-30.4%	x	-19.9%
